Compound activity deposited in PubChem by National Center for Advancing Translational Sciences (NCATS).
Shown is part of a subset that was picked to be rich in hits.
ALOX12 inh: Primary qHTS assay for inhibitors of human arachidonate 12S-lipoxygenase (ALOX12): Round 2. Polyunsaturated fatty acid lipoxygenase ALOX12 (Homo sapiens), P18054. purified 12hLO, xylenol orange hydroperoxide absorbance. AID 1671190, 2021. actives 1.1% (n = 580,000). Potency, µM (top dose mostly 108 µM), for inactives: top-dose activity change, negative = inhibition, most hits filed as inhibitors; note: % is set by controls: 0 for no effect and ±100 for the full control effect
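Purified human 12hLO (150 nM final) in 25 mM Hepes, 0.01% Triton X-100, pH 7.0 was preincubated 15 min at room temperature with compound. Then 40 uM arachidonic acid was added, 30 min. Hydroperoxide was read by Fe-XO absorbance ratio 573/405 nm.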
Sfp inh: qHTS Assay for Inhibitors of Bacillus subtilis Sfp phosphopantetheinyl transferase (PPTase); 4'-phosphopantetheinyl transferase ffp (Bacillus subtilis), Q9F4F7; Biochemical Sfp PPTase activity, qHTS; Potency, µM, for the others: largest response in the series, negative = inhibition, actives largely listed as inhibitors; actives 3.5% (n = 310,000);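 note: the enzyme is Sfp with the accession as filed and its product quenches rhodamine fluorescence; 0% = enzyme reaction without inhibitor and -100% = no enzyme wells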
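Sfp 15 nM + cpd, 15 min RT; start w/ rhodamine-CoA 5 uM, BHQ-2-YbbR 12.5 uM (final); 50 mM Hepes pH 7.6, 10 mM MgCl2, 0.01% NP-40, 0.01% BSA; read 525/598 nm at 0 and 30 min.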
Glioma ERSR ind: qHTS for Inducers of the Endoplasmic Reticulum Stress Response (ERSR) in Human Glioma: qHTS; AID 602332, 2012; U87-MG GRP78 promoter luciferase reporter, 16 h; actives 0.02% (n = 420,000); Potency, µM, for inactives: top-dose activation, actives largely listed as activators; note: series mostly up to about 76 µM; % of control where 0% means no effect; nearly all actives have a fitted effect of over 35% in size
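Stably transfected U87-MG human glioma cells carrying a GRP78-based luminescent sensor were seeded at 1000 cells/well, pin-dosed with compounds and incubated 16 h. Luciferase reagent was then added, and end-point luminescence was read after 10 min at room temperature.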
G9a block: qHTS Assay for Inhibitors of Histone Lysine Methyltransferase G9a; G9a H3K9 monomethylation, AlphaScreen, 2 h; actives 8.8% (n = 350,000); Histone-lysine N-methyltransferase EHMT2 (Homo sapiens), Q96KQ7; Potency, µM (titrated, usually from 102 µM), without a hit: at the top dose activity, negative = inhibition, hits mostly inhibitors; note: % is set by controls: 0 for no effect and ±100 for the full control effect; nearly all actives have a fitted effect of over 75% in size
Target sequence (Q96KQ7 913-1193 limits assumed): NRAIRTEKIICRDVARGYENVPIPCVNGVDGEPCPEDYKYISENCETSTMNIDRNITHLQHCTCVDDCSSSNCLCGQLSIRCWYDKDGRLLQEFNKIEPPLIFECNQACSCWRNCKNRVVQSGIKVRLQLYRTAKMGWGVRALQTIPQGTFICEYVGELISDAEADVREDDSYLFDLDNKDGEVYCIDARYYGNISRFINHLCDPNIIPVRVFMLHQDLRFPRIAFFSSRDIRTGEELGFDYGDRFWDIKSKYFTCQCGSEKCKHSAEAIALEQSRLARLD
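Chemiluminescent proximity detection of H3K9 monomethylation, read after 10 min bead incubation in the dark. Reaction: 20 nM G9a, 500 nM biotin-H3K9 peptide, 20 uM SAM cofactor, 2 h, room temperature, following 15 min enzyme-compound preincubation.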
VDR inh: Inhibitors of the vitamin D receptor (VDR): qHTS; actives 0.93% (n = 400,000); VDR-SRC2-3 peptide fluorescence polarization, 2 h; Potency, µM, inactives show max response, negative = inhibition, usual class: inhibitors; AID 504847, 2011; Vitamin D3 receptor (Homo sapiens), P11473; note: % is set by controls: 0 for no effect and ±100 for the full control effect
Target sequence (P11473 whole entry, looked up): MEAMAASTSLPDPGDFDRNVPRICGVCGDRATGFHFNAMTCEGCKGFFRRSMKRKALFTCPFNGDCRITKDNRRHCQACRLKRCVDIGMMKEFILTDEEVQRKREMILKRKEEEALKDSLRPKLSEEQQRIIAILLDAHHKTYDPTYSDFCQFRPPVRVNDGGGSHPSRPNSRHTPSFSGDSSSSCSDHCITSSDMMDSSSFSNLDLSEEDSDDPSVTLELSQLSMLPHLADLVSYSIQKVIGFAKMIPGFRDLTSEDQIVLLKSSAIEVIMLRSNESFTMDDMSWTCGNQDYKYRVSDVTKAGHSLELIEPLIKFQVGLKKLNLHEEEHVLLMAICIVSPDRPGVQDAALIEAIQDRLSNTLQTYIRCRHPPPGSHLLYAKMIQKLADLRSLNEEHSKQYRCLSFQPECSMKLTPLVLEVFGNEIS
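Measured by FP: displacement of SRC2-3 coactivator peptide from VDR by library compounds, following a two-hour ambient incubation.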
The depositor's hits bear a star; i = inactive; u = inconclusive; x = no result given; [ ] = dose if it differs, or a comment. Calls come from the whole dose curve; as a rule, active = well fitted curve in the direction sought with a large enough effect; inconclusive = small, poorly fitted or top-dose-only effect, or another doubt; inactive = no such curve, though single readings can be large; an effect the other way counts as inactive or inconclusive. Potency is the fitted concentration of half-maximal effect.

SMILES	ALOX12 inh	Sfp inh	Glioma ERSR ind	G9a block	VDR inh
O=C(O)c1cc2nc(-c3cccs3)cc(C(F)(F)F)n2n1	-16%	3%	-1%	71µM*	-1%
O=c1n(-c2ccncc2)nc2n1CCN(Cc1ccc(OC(F)(F)F)cc1)C2	65%	x	x	x	x
Cc1[nH]c2ccc(F)cc2c1CC(=O)NC1CCCCC1	-2%	x	x	x	x
O=C(O)c1cc(N/N=C/c2c(O)ccc3ccccc23)ccc1Cl	u	-23%	-4%	20µM*	u
CCC1Oc2ccc(C)cc2N(CC(=O)N2CCN(c3ccc(F)cc3)CC2)C1=O (configuration not stated)	x	-6%	3%	45µM*	-11%
Cc1cccc(OCC(=O)Nc2ccc(N3CCN(C(=O)c4ccco4)CC3)cc2)c1	4%[57.4 µM]	-4%	-3%	79µM*	2%
Oc1cccc(NC(=S)Nc2ccccc2)c1	0%	-4%	-7%	50µM*	-9%
Cc1ccc(-c2csc(Nc3ccc(S(N)(=O)=O)cc3)n2)cc1C	45µM*	x	x	x	x
Cc1nnc(NC(=O)C2CCN(S(=O)(=O)c3cc([N+](=O)[O-])ccc3Cl)CC2)o1	-28%	x	-3%	u	3%
COC(=O)CSc1nnc(-c2cccc(NC(=O)c3ccc(C)cc3)c2)n1C	24%	3%	-4%	-47%	16%
CCCc1[nH]nc2c1C(C1CCCCC1)C(C#N)=C(N)O2 (configuration not stated)	u	4%	35µM*	5%	-11%
CCN(CC)CCC(=O)Nc1cccc2c1C(=O)c1ccccc1C2=O	0%	0%	u	40µM*	2%
Cc1cc2cc(CN(Cc3cccs3)S(=O)(=O)c3ccc4c(c3)OCCO4)c(=O)[nH]c2cc1C	-7%	7%	-2%	-5%	-21%
CC(C)OC(=O)c1c(N)sc2c1CCCC2	u	x	0%	x	u
CCn1c(SCC(=O)c2ccc(OC)cc2)nnc1C(C)NC(=O)c1ccc(OC)cc1 (configuration not stated)	0%	-29%	-2%	45µM*	-9%
COc1ccc(NC(=S)N=Nc2c(O)[nH]c3ccccc23)cc1	u	-19%	-3%	-34%	-15%
COc1ccc(N2C(=O)/C(=C\c3ccco3)N=C2SCC(=O)NC(C)(C)C)cc1Cl	u	-58%	-5%	u	0%
CSc1cccc(NC(=O)Nc2cccc(-c3ccc(N4CCOCC4)nn3)c2)c1	6%	x	x	x	x
COc1cccc(NC(=O)/C=C/c2ccc([N+](=O)[O-])cc2)c1	u	50µM*	5%	7.9µM*	-2%
O=C(Nc1ccc(Cl)cc1)c1ccc(-n2cnc3ccccc3c2=O)cc1	15%	x	x	x	x
Cc1ccc(S(=O)(=O)NCC(=O)OCC(=O)NCc2ccc3c(c2)OCO3)cc1	-5%	x	-2%	56µM*	-7%
Cc1ccc(C(=O)c2ccccc2C(=O)OCC(=O)c2cccs2)cc1C	-7%	x	x	x	x
COc1ccc(S(=O)(=O)N=Nc2c(O)[nH]c3ccccc23)cc1	u	-13%	-4%	3.2µM*	-7%
CCN(CC(=O)Nc1ccc(N2CCOCC2)cc1)C(=O)c1ccc(C#N)cc1	0%	-8%	13%	45µM*	1%
CCOCc1nnc(NC(=O)c2c(-c3ccccc3)noc2C)s1	u	u	-7%	32µM*	u
SMILES	ALOX12 inh	Sfp inh	Glioma ERSR ind	G9a block	VDR inh
COP(=O)(OC)c1nc(-c2ccco2)oc1NCc1ccccc1Cl	-7%	x	x	x	x
COC(=O)c1c(NC(NC(=O)C(C)C)C(Cl)(Cl)Cl)sc2c1CCC2 (configuration not stated)	-1%	50µM*	-4%	u	-13%
Clc1cccc(N/N=C(\Cc2nc3ccccc3[nH]2)c2ccccc2)c1	13µM*	45%	6%	25µM*	1%
Cc1ccccc1-c1nc(CS(=O)CC(=O)NCCCN(C)c2ccccc2)c(C)o1 (configuration not stated)	0%	-10%	-6%	16%[0.501 µM]	-5%
CCc1ccc([S+](=O)([O-])c2nnn3c2nc(N2CCC(F)CC2)c2ccccc23)cc1	1%[6.33 µM]	x	x	x	x
COC(=O)c1c(-c2cccnc2)csc1NC(=O)c1cc(C)on1	u	-66%	-1%	u	79µM*
Cc1nn(-c2cc(N3CCN(C(=O)C(C)(C)C)CC3)ccc2[N+](=O)[O-])c(=O)c2ccccc12	6%	x	x	x	x
COc1cc(N=Nc2cccc(S(N)(=O)=O)c2)c2ccccc2c1N	6.3µM*	u	0%	13µM*	-2%
Cc1cc2cc(CNC(=S)Nc3ccc(OC(F)F)cc3)ccc2[nH]1	u	-1%	2%	-20%	-8%
COc1ccc(Br)cc1C(=O)NC(=S)Nc1ccc(Cl)c(C(=O)O)c1	u	45µM*	-1%	20µM*	-7%
CC(Oc1ccccc1)C(=O)N1CCC2(CC1)NC(=O)N(c1ccccc1Cl)N2 (configuration not stated)	1.4µM*	x	x	x	x
COc1ccccc1NS(=O)(=O)c1cc(NC(=O)c2ccccc2F)ccc1N1CCOCC1	-2%	-2%	-2%	u	-1%
CCC(C)(C(=O)NC1CCCC1)N(Cc1cccs1)C(=O)CNC(=O)c1ccccc1 (configuration not stated)	-36%	x	x	x	x
COc1ccc(C2=Nc3ccccc3N(C(=O)c3ccc(C)cc3)C2C(=O)NCc2ccccc2)cc1 (configuration not stated)	3.5µM*	x	x	x	x
CCOc1ccccc1Nc1nnc(SCC(=O)Nc2cccc(S(=O)(=O)NC3=NCCCCC3)c2)s1	-13%	u	0%	40µM*	3%
CCCCn1c(N)c(N(CCC(C)C)C(=O)c2ccc3c(c2)OCCO3)c(=O)[nH]c1=O	8%	x	-6%	0%	-5%
Cc1ccc(-n2c(N)c(-c3nc4ccccc4n3C)sc2=S)cc1	-27%	-66%	3%	3.5µM*	u
O=S(=O)(Nc1ccc2oc(-c3ccc(Cl)cc3)nc2c1)c1ccccc1	-15%	x	x	x	x
COC(=O)C1=CN(Cc2ccc(F)cc2)C=C(C(=O)OC)C1c1ccccc1OCc1ccccc1	-33%	x	x	x	x
COc1cccc(CNC(=O)C2Cn3cccc3C(=O)N2Cc2cccnc2)c1 (configuration not stated)	36%	x	x	x	x
COc1ccc(NC(=O)N/C=C/c2ccc(Cl)cc2)cc1	u	12%	1%	20µM*	-12%
O=C(COC(=O)c1cc([N+](=O)[O-])ccc1NCCO)Nc1cccc(S(=O)(=O)N2CCCC2)c1	-7%	x	-4%	45µM*	4%
